Only some compounds are listed: those with a hit (about 12% of all), similar ones and a draw of the others.
Pf growth 96h = P. falciparum growth inhibition at 96 hour, primary screen for plastid delayed-death inhibitors. Potency, µM (titrated, usually from 28.7 µM), for the others: at the highest dose activity change, negative = inhibition, usual class: inhibitors. P. falciparum luciferase reporter growth, 96 h. 6.9% of 320,000 active; note: % is set by controls: 0 for no effect and ±100 for the full control effect
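P. falciparum expressing integrated firefly luciferase grown in erythrocytes (2% hematocrit, 0.05% parasitemia final) with compounds for 96 hours at 37 C, 5% CO2. Growth inhibition read as loss of luminescence after adding luciferase detection reagent.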
SARS PLP yeast = SARS-CoV PLP inhibition in yeast; Potency, µM (series often up to 32.9 µM), without a hit: at the top dose activity, positive = growth rescue, usual class: activators; 0.19% of 330,000 active; AID 485353; S. cerevisiae expressing SARS-CoV PLpro, growth rescue; calls by dose curve; note: 0% is about no effect; nearly all actives have a fitted effect of over 55% in size
Pf growth 48h = P. falciparum growth inhibition at 48 hours (one generation). P. falciparum luciferase growth in erythrocytes, 48 h. Potency, µM (top dose mostly 28.7 µM), without a hit: at the highest dose activity change, negative = inhibition, most hits filed as inhibitors. 5.9% of 310,000 active. AID 504832; note: % is set by controls: 0 for no effect and ±100 for the full control effect
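A one-generation exposure of luciferase-tagged malaria parasites in RPMI 1640/Albumax erythrocyte culture, 37 C and 5% CO2. Inhibition is inferred from decreased luminescence after adding detection reagent.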
NS1 function inh = blocks influenza NS1 protein function; Potency, µM (highest dose often 46.1 µM), for the others: top-dose activity, positive = more growth; 0.4% of 270,000 active; calls by dose curve; note: actives are rising curves; nearly all actives have a fitted effect of over 50% in size
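In this qHTS, NS1 from influenza A is expressed in budding yeast, where it slows growth. Cells are switched from glucose to 2% galactose medium (pH 6.0, -URA), treated with compound, and growth recovery is read at OD600.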
AMA1-RON2 inh = inhibitors of Plasmodium falciparum AMA1-RON2 interaction; AlphaScreen AMA1-biotinylated RON2 peptide binding; Potency, µM (titrated, usually from 58.2 µM), without a hit: top-dose activity change, negative = inhibition, usual class: inhibitors; 0.2% of 360,000 active;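 note: 0% = vehicle wells and -100% = peptide control; nearly all actives have a fitted effect of over 45% in size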
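AMA1 (3D7) with his tag at 25 nM final met compounds first, then biotinylated RON2 peptide at 25 nM; detection used donor plus acceptor beads, 10 µg/mL apiece, read by AlphaScreen after 30 min at room temperature.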
HCV inhibitor = inhibitors of hepatitis C virus infection. Huh7.5.1 HCVcc-Cre infection, luciferase reporter, 44 h. Potency, µM (highest dose often 41.8 µM), for the others: at the highest dose activity change, negative = inhibition, hits mostly inhibitors. 3.4% of 340,000 active. AID 651820; note: % is set by controls: 0 for no effect and ±100 for the full control effect
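Compounds are dispensed onto cells plated 4 h earlier at 1,000 per well, with HCVcc-Cre virus (about 0.5 moi) added next. Following 44 h of culture, luminescent signal is measured for 15 sec after 15 min with substrate at room temperature.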
* = called active by the depositor; u = inconclusive; x = no result shown; [ ] = dose if it differs, or a comment. Unless noted, calls come from the whole dose curve; as a rule, active = well fitted curve in the direction sought with a large enough effect; inconclusive = small, poorly fitted or top-dose-only effect, or another doubt; inactive = no such curve, though single readings can be large; an effect the other way counts as inactive or inconclusive. Potency is the fitted concentration of half-maximal effect.

SMILES	Pf growth 96h	SARS PLP yeast	Pf growth 48h	NS1 function inh	AMA1-RON2 inh	HCV inhibitor
COc1ccc(Cl)cc1NC(=O)CN(C)C(=O)c1cc(=O)c2ccccc2o1	u	-7%	12µM*	x	-13%	-20%
CC(C)(C)C(=O)[C@@H]1[C@@H]2C(=O)N(C3CCCCC3)C(=O)[C@@H]2[C@H]2c3ccccc3C=CN12	15µM*	-2%	x	u	24%	-5%
COc1ccc(Cc2n[nH]c(=S)o2)cc1	u	12%	-8%	6%	-14%	15%
COc1ccccc1-c1nn(-c2ccccc2)cc1C(=O)NCC(c1ccco1)N1CCCC1 (stereo not given)	15µM*	3%	u	x	13%	3%
CN(CC(=O)Nc1cccc(F)c1)CC(=O)NC(c1ccccc1)c1ccccc1	u	-3%	12µM*	x	7%	-17%
COC(=O)C1=C(CCc2ccccc2)NC(=O)NC1c1ccc(Br)cc1 (stereo not given)	13µM*	0%	14%	17%	0%	u
O=C(CCN1C(=O)c2ccccc2C1=O)NCc1ccc(Cl)cc1	6%	-5%	29%	0%	6%	-21%
C=CCNc1nc(NC(C)(C)CO)nc(OCC)n1	7.4µM*	5%	4%	0%	u	1%
COc1cccc(/C=C2\N=C(c3c(-c4ccccc4)noc3C)OC2=O)c1	24%	7%	8%	9%	-1%	1%
O=C(CCl)N(c1ccccc1)c1c[nH]c2ccccc12	1.2µM*	-25%	1.7µM*	-12%	0%	1.3µM*
O=C(c1ccc(OC2CCN(C/C=C/c3ccc(F)cc3)CC2)cc1)N1CCCC1	4.1µM*	-4%	8.3µM*	-11%	-6%	u
CCN(CC)c1nc(-c2cccc(OC)c2O)nc2ccccc12	15%	-6%	x	-11%	u	-25%
CCOC(=O)C1CCCN(C(=O)c2cc(S(=O)(=O)N3CCCCC3)ccc2C)C1 (stereo not given)	u	-1%	8.3µM*	-9%	-3%	u
Cc1cccc(-c2cc(C(=O)Nc3sc(C)c(C)c3C(N)=O)c3ccccc3n2)c1	u	5%	34%	16%	4%	-24%
Cc1cc(NC(=O)CSc2nc(CCC3CCCC3)nc3ccccc23)no1	-1%	-16%	u	2%	32%	u
COc1ccccc1OC(C)C(=O)Nc1nc(-c2ccc(S(=O)(=O)N3CCOCC3)cc2)cs1 (stereo not given)	12µM*	-8%	u	-4%	-3%	u
COC(=O)C1=C(Nc2ccc(C)cc2)C=C(C)C(C(=O)OC)C1c1cccc(OC)c1 (stereo not given)	1.7µM*	-22%	2.6µM*	9%	14%	u
COc1ccc(NC(=O)Nc2c(C)n(C)n(-c3ccccc3)c2=O)c(OC)c1	16%	17%	3%	28%	7%	-13%
CCN(CC)c1ccc(NC(=O)c2cccc(C)c2)cc1S(=O)(=O)Nc1ccccc1OC	2.9µM*	-14%	7.4µM*	24%	-6%	-11%
CC(C)C[C@H](NC(=O)NC1CCCc2ccccc21)C(=O)O (stereo not given in full)	17%	2%	2.3µM*	6%	5%	7%
CC(=O)OCCCCCCCCCCC[N+]1(C)CCCCC1	45%	0%	u	0%	-7%	14%
CC(C)C(c1nnnn1C1CCCC1)N1CCCc2ccccc21 (stereo not given)	-15%	-32%	13µM*	-34%	-22%	-16%
Fc1ccc(-c2csc3ncnc(Cl)c23)cc1	u	13%	0.23µM*	-9%	-1%	10%
CCCN1CCN(C(=O)c2ccc(S(=O)(=O)N(C)c3ccccc3OC)cc2)CC1	x	x	x	x	18%	x
COc1cccc(NC(=O)CN(c2cccc(OC)c2)S(C)(=O)=O)c1	-22%	0%	0%	1%	-17%	19%
CC1CC(C)CN(CCOc2ccc(Cl)cc2Cl)C1 (stereo not given)	u	-4%	10µM*	-12%	-9%	-28%
CCOC(=O)C1(C)CCN1C(=O)c1cc2ccccc2s1 (stereo not given)	x	x	x	x	-9%	x

Screening data as filed in PubChem.
